# High-throughput results (PubChem)
# HepG2 tox: counter-screen for TGF-b inhibitors: cytotoxicity in HepG2 cells; HepG2 CAGA-GFP viability, ATP luminescence, 18 h; Potency, µM (top dose mostly 46.1 µM), for inactives: at the highest dose activity change, negative = cytotoxicity, most hits filed as cytotoxic; 410,000 tested, 0.76% active; AID 588856
#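 HepG2 CAGA-GFP cells (1000/well, DMEM with 1% FBS) received compound, then TGF-beta at 500 pg/mL final, and were incubated 18 hours at 37 degrees C. Viability was read by CellTiter-Glo luminescence. Media-only wells were set as complete cell-killing and DMSO as no toxicity.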
# HT1080 IDH1KD tx: toxicity to HT-1080 IDH1 knockdown cells (counter line) | HT-1080 IDH1 knockdown viability, ATP luminescence, 48 h | AID 686971 | Potency, µM (doses to about 46.1 µM), for inactives: top-dose activity, negative = toxicity, usual class: cytotoxic | 360,000 tested, 2% active;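 also: 0% = DMSO wells and -100% = cell-free medium wells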
#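 HT-1080-IDH1KD cells (IDH1 knocked down), 750/well in RPMI with 5% FBS, treated with compound 48 h at 37 degrees C. Viability by CellTiter-Glo luminescence, normalised to DMSO and no-cell wells; concentration-response curves classed.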
# HT1080-NT tox: kills 2HG-producing HT-1080-NT fibrosarcoma cells; AID 686970; Potency, µM (highest dose often 46.1 µM), without a hit: at the highest dose activity, negative = less viability, hits mostly cytotoxic; 360,000 tested, 1.6% active; HT-1080-NT fibrosarcoma viability, CellTiter-Glo ATP luminescence, 48 h;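 also: NT is the 2HG producing partner of a matched IDH1 knockdown line; 0% = DMSO-treated cells and -100% = media-only wells without cells; nearly all actives have a fitted effect of over 55% in size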
#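 Viability by CellTiter-Glo luminescence after 48 h compound exposure at 37C of HT-1080-NT cells (750/well, RPMI, 5% FBS). % activity scaled between DMSO wells and medium-only wells, then curve-fitted and categorized by curve class.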
# TDP1 cell CPT: DT40-hTDP1 cell growth loss with CPT; chicken DT40 Tdp1-/-;hTDP1 cells + 20 nM CPT, ATP luminescence, 48 h; Potency, µM (highest dose often 46.2 µM), without a hit: at the top dose activity change, negative = growth inhibition, hits mostly inhibitors; 420,000 tested, 12% active; AID 686979; also: % is scaled to controls: 0 for no effect and ±100 for the full control effect; nearly all actives have a fitted effect of over 55% in size
#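 Chicken DT40 Tdp1-/- cells stably complemented with human TDP1 were seeded at 400 cells/well in medium containing 20 nM camptothecin, exposed to pin-transferred compounds, and grown at 37 °C for at least 48 hr. Viability was read as ATP luminescence.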
# DT40 TDP1 no CPT: qHTS for Inhibitors of human tyrosyl-DNA phosphodiesterase 1 (TDP1): qHTS in cells in absence of CPT | 420,000 tested, 15% active | Potency, µM (series often up to 46.2 µM), without a hit: at the top dose activity change, negative = growth inhibition, hits mostly inhibitors | DT40 Tdp1-/- hTDP1 cells, no CPT, ATP luminescence, 48 h; also: % is scaled to controls: 0 for no effect and ±100 for the full control effect; nearly all actives have a fitted effect of over 55% in size
#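 Luminescent ATP content (CellTiter-Glo) served as the growth readout. Knockout chicken DT40 cells expressing human TDP1 were exposed to compounds without camptothecin for a minimum 48 hr at 37 °C.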
# TGFb SMAD3 inh: inhibitors of TGF-b signaling | HepG2 CAGA-GFP TGF-b/SMAD3 reporter, GFP fluorescence, 18 h; TGF-beta stimulated, 500 pg/mL final | Potency, µM (highest dose often 46.1 µM), for inactives: at the highest dose activity, negative = inhibition, hits mostly inhibitors | 410,000 tested, 1.2% active | AID 588855; also: % is scaled to controls: 0 for no effect and ±100 for the full control effect; nearly all actives have a fitted effect of over 65% in size
#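 HEPG2 CAGA-GFP cells (1000/well, DMEM with 1% FBS) were pre-incubated 2 h at 37 degrees C, given compound by pin tool, then stimulated with TGF-beta at 500 pg/mL final for 18 h before per-cell GFP fluorescence imaging.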
# An asterisk follows results filed as active; ? = inconclusive; nt = no result shown; [ ] = dose if it differs, or a comment. Most compounds without a hit are left out; they make up all but 17% or so of the library. Calls follow the shape of the dose curve; as a rule, active = well fitted curve in the direction sought with a large enough effect; inconclusive = small, poorly fitted or top-dose-only effect, or another doubt; inactive = no such curve, though single readings can be large; an effect the other way counts as inactive or inconclusive. Potency is read from the fitted curve at half-maximal effect.
SMILES,HepG2 tox,HT1080 IDH1KD tx,HT1080-NT tox,TDP1 cell CPT,DT40 TDP1 no CPT,TGFb SMAD3 inh
COc1ccc(C(=O)N/N=C/c2ccc3cccc(OCc4ccccc4)c3n2)cc1,-24%,?,?,?,8.2µM*,-10%
CCOc1ccc(N(CC(=O)Nc2ccc3c(c2)OCO3)S(=O)(=O)c2ccccc2)cc1,-25%,nt,nt,?,?,-17%
CCOC(=O)c1cn2nc(-c3ccc(OCC)cc3)cc2nc1C1CCN(C(=O)OC(C)(C)C)CC1,4%,9%,4%,?,16µM*,-5%
CCN1CCN(CCc2nc3cc(NC(=O)COc4ccc(Cl)cc4)ccc3n2C)CC1,-22%,-28%,5%,?,?,0%
O=C(N/N=C/c1ccc2cccc(OCc3ccccc3)c2n1)c1ccc(Br)cc1,-11%,?,-30%,16µM*,?,-11%
O=C(COC(=O)c1c2c(nc3ccccc13)/C(=C/c1ccco1)CC2)NC1CCCC1,-2%,-13%,2%,16µM*,?,?
COc1ccc(C(=O)CCC(=O)O)c2ccccc12,nt,nt,nt,1%,-10%,nt
Cc1onc(-c2ccccc2)c1C(=O)NNC(=S)NC(=O)c1ccc(Cl)cc1Cl,13µM*,?,-20%,?,?,?
Cn1c(=O)c2[nH]c(COc3ccccc3)nc2n(C)c1=O,1%,1%,-4%,-8%,?,9%
CN(C(=O)c1ccc(F)cc1)c1ccc(OCC(=O)Nc2ccccc2C(=O)O)cc1,6%,2%,2%,-19%,?,-9%
O=C(Nc1ccc(Br)cc1)c1ccc(F)c(S(=O)(=O)N2CCc3ccccc32)c1,-34%,nt,nt,23µM*,21µM*,11µM*
COc1ccc(CN2CCC2(C)C(=O)NCCc2c[nH]c3ccccc23)c2ccccc12 (stereo not drawn),-7%,-23%,-2%,?,?,?
O=C(OCc1cc(=O)n2c(n1)sc1ccccc12)c1ccc(O)cc1,11%,13%,-2%,1%,-3%,2%
COc1ccc(-c2noc(CCC(=O)NCCc3ccccc3)n2)cc1,0%,0%,2%,-18%,?,-17%
CC1Cc2cc(S(=O)(=O)NCCc3ccccc3)ccc2N1C(=O)C1CC1 (stereo not drawn),-42%,-13%,-2%,15µM*,15µM*,-15%
Cc1ccc(NC(=O)c2ccc(-c3nn(C)c(=O)c4ccccc34)cc2)cc1,-5%,0%,0%,21µM*,?,-5%
COc1cc(C2CC(=O)Oc3cc(C)c(Cl)c(C)c32)cc(OC)c1OC (stereo not drawn),-10%,-4%,-4%,?,?,-11%
CCCCn1c(SCC(=O)N2CCC(C)CC2)nc2ccsc2c1=O,-20%,-9%,-16%,?,15µM*,-25%
COC(=O)C(NC(=O)CSc1nc(N)cc(=O)[nH]1)c1ccccc1 (stereo not drawn),7%,12%,15%,0%,12%,6%
Cc1ccccc1CN1[C@@H]2c3ccccc3C[C@@H]2OCCS1(=O)=O,4%,1%,?,?,16µM*,7%
O=C(Nc1nccs1)c1ccc(-c2cccc([N+](=O)[O-])c2)o1,4%,-14%,0%,-27%,?,15%
O=C1CCN(Cc2ccc(Cl)cc2Cl)C(=O)N1,10%,-9%,0%,10%,-3%,30%
COc1ccc(N2C(=O)/C(=C\c3ccco3)N=C2SCC(=O)N(C(C)C)C(C)C)cc1Cl,7%,4%,4%,16µM*,16µM*,0%
O=C(N[C@@H]1c2ccccc2C2(CCN(C(=O)c3ccc4c(c3)OCCO4)CC2)[C@H]1O)c1cccnc1,nt,nt,nt,?,-4%,nt
COc1ccc(CC(=O)Nc2ccc3nc(SC)sc3c2)cc1OC,-14%,-20%,-24%,-22%,?,0%
SMILES,HepG2 tox,HT1080 IDH1KD tx,HT1080-NT tox,TDP1 cell CPT,DT40 TDP1 no CPT,TGFb SMAD3 inh
CCOC(=O)c1c(NC(=O)COC(=O)C2CC2C)sc(C)c1C (stereo not drawn),2%,-23%,-14%,?,?,-4%
Cc1cc(OCc2nc(N)nc(N)c2-c2ccc(Cl)c(Cl)c2)ccc1[N+](=O)[O-],-37%,0.82µM*,?,0.58µM*,0.13µM*,?
O=C(N[C@@H]1CC[C@@H](CCNC(=O)C2CCOCC2)O[C@@H]1CO)c1ccncc1,nt,15%,12%,-1%,16%,nt
CCOc1ccc(NC(=O)CSc2ncc3c(n2)-c2cc(Cl)ccc2N(C)S3(=O)=O)cc1,-9%,nt,nt,-27%,-19%,-1%
Cn1c(=O)c2c(nc(N/N=C/c3ccncc3)n2Cc2ccccc2)n(C)c1=O,-1%,-11%,-9%,?,?,3%
CCOc1ccc(N(CC)S(=O)(=O)N2CCCC(C(=O)Nc3ccc(NC(C)=O)cc3)C2)cc1 (stereo not drawn),-16%,nt,nt,?,?,1%
Cc1ccc(S(=O)(=O)CCc2nnc(NC(=O)COc3cccc(C)c3)s2)cc1,5%,1%,1%,?,?,-5%
CNC[C@H](CC1CCCCC1)NC[C@H](CO)NCCc1cccc(C(F)(F)F)c1,-103%,?,?,7.3µM*,5.8µM*,?
CCOC(=O)C1(C)CCCCN1C(=O)c1cccc(Cl)c1 (stereo not drawn),9%,5%,11%,21µM*,15µM*,9%
CNC(=S)N/N=C/c1c(C)nn(-c2ccc(F)cc2)c1Cl,-11%,-19%,-22%,?,15µM*,-4%
NC(=O)/C(N=Nc1ccccc1)=N/Nc1ccccc1,-2%,3%,13%,18µM*,?,5%
Cc1cc(C)c(NC(=O)c2ccc3nc(C(C)C)oc3c2)c(C)c1,-3%,nt,nt,?,?,2%
CC(C)(C)C1CCc2c(sc3nc(-c4cc5cc(Cl)ccc5oc4=O)[nH]c(=O)c23)C1 (stereo not drawn),11%,nt,nt,0%,12%,-1%
COc1ccc(Br)cc1CN1CCN(C(=O)c2ccc(F)cc2)CC1,-38%,-10%,-6%,?,21µM*,-27%
C/C(CC(=O)Nc1ccccc1F)=N\NC(=O)Cc1ccc(Cl)cc1,0%,9%,7%,4%,-1%,?
